Source: PubChem (National Center for Advancing Translational Sciences (NCATS))
Sampled rows, rich in hits. Any-hit rate of the full collection: about 12%.
BAZ2B block – inhibitors of human BAZ2B bromodomain; Potency, µM (series often up to 114 µM), without a hit: at the top dose activity change, negative = inhibition, most hits filed as inhibitors; Q9UIF8; AlphaScreen BAZ2B-H3K14Ac peptide displacement; actives 4.4% (n = 360,000); AID 504333; note: potency is the fitted concentration of half-maximal effect; % is set by controls: 0 for no effect and ±100 for the full control effect; nearly all actives have a fitted effect of over 60% in size
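AlphaScreen luminescence quantifies BAZ2B engagement of H3K14Ac peptide; the protein and biotinylated peptide are both at 50 nM final, buffer PBS pH 7.4 with 0.01% Tween-20, all steps at room temperature.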
HP1b binding inh – blocks HP1-beta chromodomain binding to methylated histone tails. Potency, µM (titrated, usually from 114 µM), for inactives: top-dose activity change, negative = inhibition, most hits filed as inhibitors. actives 0.56% (n = 390,000). AlphaScreen HP1-beta / biotin-H3K9me3 peptide binding; note: potency is the fitted concentration of half-maximal effect; nearly all actives have a fitted effect of over 70% in size
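HP1-beta protein (50 nM final) preincubated 30 min at room temperature with biotinylated H3(1-18)K9me3 peptide (50 nM) in PBS pH 7.4, 0.01% Tween-20, then compound added for 30 min. AlphaScreen streptavidin donor/nickel chelate acceptor beads (10 ug/mL final), 30 min dark, luminescence read.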
PLK1 PBD inh – inhibitors of human PLK1 polo-box domain binding; P53350; Plk1 PBD binding of FITC phosphopeptide, fluorescence polarization; Potency, µM, for inactives: max response, negative = inhibition, usual class: inhibitors; actives 2.8% (n = 360,000); note: potency is the fitted concentration of half-maximal effect; series mostly up to about 57 µM; % is set by controls: 0 for no effect and ±100 for the full control effect; nearly all actives have a fitted effect of over 65% in size
Target sequence (P53350 whole entry, looked up, the tested form may be a part): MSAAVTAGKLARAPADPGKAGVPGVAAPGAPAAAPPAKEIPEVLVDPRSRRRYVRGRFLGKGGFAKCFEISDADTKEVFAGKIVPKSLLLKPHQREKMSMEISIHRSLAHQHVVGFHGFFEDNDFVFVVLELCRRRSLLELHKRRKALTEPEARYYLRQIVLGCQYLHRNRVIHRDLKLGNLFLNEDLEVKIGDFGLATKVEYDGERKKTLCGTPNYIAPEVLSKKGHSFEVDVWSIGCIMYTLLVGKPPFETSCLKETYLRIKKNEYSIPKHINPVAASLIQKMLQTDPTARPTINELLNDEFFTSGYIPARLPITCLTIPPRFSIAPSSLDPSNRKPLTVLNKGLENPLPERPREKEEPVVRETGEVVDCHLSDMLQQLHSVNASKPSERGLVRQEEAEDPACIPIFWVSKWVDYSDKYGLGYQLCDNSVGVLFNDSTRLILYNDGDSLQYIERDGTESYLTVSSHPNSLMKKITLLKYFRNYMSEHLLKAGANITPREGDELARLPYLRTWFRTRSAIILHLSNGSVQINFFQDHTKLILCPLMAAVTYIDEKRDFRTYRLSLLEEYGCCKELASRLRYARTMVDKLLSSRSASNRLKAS
PI5P4K alpha inh – PI5P4K alpha (human) kinase inhibition; actives 1.2% (n = 330,000); PI5P4Kalpha enzyme, ADP-Glo luminescence, 60 min; stronger effect = lower value; max response, %; active = max response of -50% or lower; inconclusive = between -30% and -50%; inactive = -30% or higher; note: value at the top dose of about 77 µM; % is set by controls: 0 for no effect and ±100 for the full control effect
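ADP-Glo luminescence end-point after a 60 min room-temperature kinase reaction. PI5P4Kalpha and substrate in HEPES pH 7.4 buffer with EGTA, 0.1% CHAPS and 5% DMSO; ATP at 5 microM final.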
JMJD2A Tudor – inhibitors of human JMJD2A Tudor domain. O75164. AlphaScreen JMJD2A-Tudor / H3K4me3 peptide binding. Potency, µM (highest dose often 114 µM), inactives show top-dose activity change, negative = inhibition, most hits filed as inhibitors. actives 4.4% (n = 390,000); note: potency is the fitted concentration of half-maximal effect; % is set by controls: 0 for no effect and ±100 for the full control effect; nearly all actives have a fitted effect of over 50% in size
G9a block – G9a (human) methyltransferase inhibition; Q96KQ7; G9a H3K9 monomethylation, AlphaScreen, 2 h; Potency, µM (titrated, usually from 102 µM), for the others: at the top dose activity, negative = inhibition, usual class: inhibitors; actives 8.8% (n = 350,000); note: potency is the fitted concentration of half-maximal effect; % is set by controls: 0 for no effect and ±100 for the full control effect; nearly all actives have a fitted effect of over 75% in size
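AlphaScreen read-out: biotin-H3K9 peptide (500 nM) methylation by 20 nM enzyme with 20 uM SAM, 2 h at room temperature after 15 min compound preincubation; anti-monomethyl H3K9 antibody plus donor/acceptor beads, 10 min dark.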
* = called active by the depositor; ? = inconclusive; · = no result given; [ ] = dose if it differs, or a comment. Unless noted, calls come from the whole dose curve; as a rule, active = well fitted curve in the direction sought with a large enough effect; inconclusive = small, poorly fitted or top-dose-only effect, or another doubt; inactive = no such curve, though single readings can be large; an effect the other way counts as inactive or inconclusive.

SMILES | BAZ2B block | HP1b binding inh | PLK1 PBD inh | PI5P4K alpha inh | JMJD2A Tudor | G9a block
COc1ccc(/C=C/C(=O)c2cc3c(cc2N)OCO3)cc1 | 22µM* | 40µM* | 3% | 11 | 28µM* | 18µM*
CCN(CC)CCSc1nc2ccccc2c(=S)n1-c1ccccc1 | ? | ? | 24µM* | -17 | 50µM* | ?
CCOc1ccc(NC(=O)c2ccc(NC(=O)Cc3n[nH]c(=O)c4ccccc34)cc2)cc1 | -14% | 20% | -5% | 1 | 1% | 56µM*
Cc1cccc(N2CCN(C(=O)Cn3nc(C)n4cccc4c3=O)CC2C)c1 (centres undefined) | 9% | 29% | -1% | -7 | -3% | -3%
CC(C)(C)c1ccc(Cn2nnc3c(=O)[nH]c(C4CCN(C(=O)c5ccco5)CC4)nc32)cc1 | ? | -28% | ? | -10 | 79µM* | ?
Cc1ccc(C(=O)NC(=S)NNC(=O)c2ccccc2O)cc1 | 3% | 24% | -5% | 13 | -7% | ?
COC(=O)C1=C(c2ccccc2)c2ccccc2S(=O)(=O)N1CC(=O)Nc1ccc(F)c(F)c1 | -21% | -7% | · | · | -32% | ?
CCn1c(NCc2cccc(Cl)c2)nc2ccccc21 | -2% | 25% | · | · | 0% | 11%[59 µM]
COc1ccc(OC)c(CCNC(=O)Cn2ccc3cc(S(=O)(=O)N4CCCCC4)ccc32)c1 | -30% | 45% | · | · | -35% | -32%[59 µM]
Cc1ccc(Cl)c(OCCN2CCCC(C)C2)c1 (centres undefined) | ? | ? | -14% | -7 | 18µM* | 13µM*
Cc1sc2ncn(CC(=O)N3CCCC(C)C3)c(=O)c2c1S(=O)(=O)N1CCCCC1 (centres undefined) | 5% | -15% | -13% | 3 | -17% | -4%
COC(=O)C1CCN(S(=O)(=O)c2cc3c4c(c2)CC(=O)N4CCC3)CC1 | -7% | 14% | · | · | -6% | 5%[59 µM]
CC1CCCCC1NC(=O)CCCn1c(=S)[nH]c2ccsc2c1=O (centres undefined) | -1% | 53% | -3% | -2 | -11% | 32µM*
O=C(O)c1cc(S(=O)(=O)O)cc(Nc2c3ccccc3nc3ccccc23)c1O | ? | ? | -8% | -1 | ? | 18µM*
Cc1cccc(OCc2nnc(N)s2)c1 | 7% | -10% | 27µM* | · | ? | -7%[59 µM]
Cc1cc(SCCC(=O)O)nc2c(C)cccc12 | -6% | 54% | -13% | 4 | -15% | 79µM*
COc1ccc(C(N)=S)c(OC)c1 | -4% | -12% | ? | -8 | -12% | 8.9µM*
N#CC1=C(N)N(c2ccccc2C#N)C2=C(C(=O)CCC2)C1c1ccsc1 (centres undefined) | 56µM* | 10% | 1% | -2 | -33% | ?
CCn1c(-c2cc(Br)cc(OC)c2O)nc2cc(S(=O)(=O)N(C)C)ccc21 | -13% | 15% | -12% | · | -34% | 45µM*
CN(C)c1ccc(/C=C2/NC(=O)NC2=O)cc1 | -11% | 30% | 8% | -5 | -17% | 14%[59 µM]
CCc1cccc2c(C(=S)N3CCCC3)c[nH]c12 | -16% | 25% | -14% | -1 | -30% | -2%[12.7 µM]
O=C1CNC(=O)/C1=C/c1ccccc1 | 37% | 38% | 6µM* | -3 | 0% | 24%[59 µM]
CCOC(=O)c1ccc(N2C(=O)CC(Sc3nnc(C)s3)C2=O)cc1 (centres undefined) | -12% | -23% | ? | -17 | 50µM* | 10µM*
CC(C)(C)c1ccc(OCCCC(=O)Nc2cccc(S(=O)(=O)N3CCOCC3)c2)cc1 | 8% | 19% | 3% | 14 | -23% | 2%
Cc1ccc(OCC(=O)N(Cc2ccc(Cl)cc2)Cc2ccco2)cc1C | 31% | 52% | · | · | 6% | 56%[59 µM]
COc1ccc(-c2ccc(-c3cc(=O)oc4cc(OC)c(OC)c(OC)c34)cc2)cc1OC | · | 36% | -13% | -7 | -29% | 9%[59 µM]
